# Compound activity deposited in PubChem BioAssay by several laboratories.
# This is a sample that favours compounds with a hit; in the whole collection about 2.2% have one here.
# EBNA-1 inhibitor: blocks EBNA-1 binding to DNA; inhibition, % at 14.8 µM; EBNA-1 DNA binding, fluorescence polarization; actives 0.34% (n = 300,000); in the data active = inhibition above about 28%
# NALP3 yeast inh: blocks the NALP3 inflammasome reconstituted in yeast; inhibition, % at 10 µM; AID 2825; actives 0.39% (n = 330,000); Yeast reconstituted NLRP3/ASC/caspase-1, beta-gal luminescence, 24 h;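 active = inhibition of 50% or more; inactive = inhibition below 50%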;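 note: plate controls were induced DMSO wells for no effect and uninduced yeast grown without galactose for full effect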
# dFosB act: activators of mouse delta FosB homodimer; P13346; purified delta FosB, TAMRA-CDK5 oligo fluorescence polarization; percent of positive-control signal above neutral wells; activation, % at 25 µM; actives 0.99% (n = 340,000);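 active = mean activation above about 17%, with every replicate also reaching it, limit read from the data, passing the limit was not always enough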
# Target sequence (P13346 whole entry, looked up): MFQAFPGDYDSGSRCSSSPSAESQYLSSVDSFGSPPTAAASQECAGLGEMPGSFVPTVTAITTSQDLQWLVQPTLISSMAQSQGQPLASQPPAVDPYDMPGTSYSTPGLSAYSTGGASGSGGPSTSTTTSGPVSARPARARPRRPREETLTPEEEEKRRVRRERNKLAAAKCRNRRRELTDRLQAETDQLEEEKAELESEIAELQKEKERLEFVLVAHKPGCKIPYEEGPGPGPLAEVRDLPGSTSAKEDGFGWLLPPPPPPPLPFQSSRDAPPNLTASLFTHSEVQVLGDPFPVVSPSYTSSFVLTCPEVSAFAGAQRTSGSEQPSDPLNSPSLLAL
# PolyA inh: inhibitors of polyadenylation in S. cerevisiae | S. cerevisiae SKY197-pL101 polyadenylation reporter, beta-gal luminescence; efflux-impaired pdr1/pdr3 knockout yeast; score 100 = 6 SD above DMSO | activity score, % at 12 µM | actives 0.02% (n = 300,000) | AID 1875;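 active = lowest replicate activity score at least 50, where 100 means six control SD above control mean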;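 note: yeast exposed to compound for 9 h at 30 °C; higher score means more reporter readthrough which indicates perturbed polyadenylation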
# NALP1 inh: inhibitors of NALP1 inflammasome in yeast | actives 0.61% (n = 280,000) | S. cerevisiae NALP1/ASC/caspase-1 growth, X-gal OD620, 72 h | inhibition, % at 10 µM; in the data active = inhibition mostly above about 24%, no sharp cut-off; inactive = mostly below about 32%
# ZTA counter: ZTA (EBV) inhibition in EBNA-1 counter-screen. actives 0.15% (n = 320,000). P03206. inhibition, % at 11 µM. ZTA-DNA binding, fluorescence polarization; in the data active = inhibition above about 33%
# Target sequence (P03206 whole entry, looked up): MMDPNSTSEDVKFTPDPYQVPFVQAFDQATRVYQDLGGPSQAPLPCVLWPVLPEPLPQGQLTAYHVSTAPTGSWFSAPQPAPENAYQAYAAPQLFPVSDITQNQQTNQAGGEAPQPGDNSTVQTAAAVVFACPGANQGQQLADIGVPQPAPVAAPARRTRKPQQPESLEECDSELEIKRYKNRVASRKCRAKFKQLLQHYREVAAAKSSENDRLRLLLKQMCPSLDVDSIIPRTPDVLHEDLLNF
# NALP3 yeast conf: NALP3 inhibition confirmation in yeast | shares compounds with NALP3 yeast inh | yeast expressing human NALP3, luminescence | inhibition, % at 10 µM | actives 81% (n = 1,300) | AID 435006; in the data active = inhibition above about 48%
# Casp1 ASC ctr: caspase-1-ASC yeast counter-screen hit; AID 488784; shares compounds with NALP3 yeast inh; inhibition, % at 10 µM; actives 66% (n = 1,000); yeast expressing Caspase-1-ASC, luminescence counter screen
# NALP3 yeast rt: retest-confirmed inhibitor of NALP3 in yeast. shares compounds with NALP3 yeast inh. yeast expressing human NALP3, luminescence read-out. inhibition, % at 10 µM. actives 53% (n = 1,000). AID 488794
# An asterisk follows results filed as active; . = no result shown. Cut-off read from the data, not from the text of the source, unless noted: active = inhibition above about 50%; inactive = the rest.
SMILES,EBNA-1 inhibitor,NALP3 yeast inh,dFosB act,PolyA inh,NALP1 inh,ZTA counter,NALP3 yeast conf,Casp1 ASC ctr,NALP3 yeast rt
COc1ccccc1C(=O)NCCC(=O)Nc1ccc(S(=O)(=O)N2CCC(C)CC2)cc1,.,-6.3,-8.5,.,.,10.8,.,.,.
COc1cc(C2NC(=O)NC(C)=C2[N+](=O)[O-])cc(OC)c1OC (configuration not stated),3.4,-3.2,2.5,-0.8,.,7.5,.,.,.
CCN(CC)c1ccc(/C=N\NC(=O)c2cccc3cc[nH]c23)cc1,-13.1,23.5,-1.0,-16.4,2.1,-24.9,.,.,.
Cc1c(C=O)c2ccccn2c1C(=O)c1ccc(Cl)c([N+](=O)[O-])c1,4.9,18.8,-4.4,-11.5,-8.8,-3.0,.,.,.
Cc1cccc2c1-c1sc(C(=O)Nc3ccccc3N3CCN(C)CC3)cc1CO2,-9.6,54.8*,25.6*,-6.6,.,-19.5,63.8*,.,.
Cc1[nH]n(-c2ccccc2)c(=O)c1Sc1ccc(Cl)cc1,17.4,-16.4,2.9,-16.4,-2.9,6.2,.,.,.
Cn1c(N)c(C(=O)COC(=O)/C=C/c2ccc(Cl)cc2Cl)c(=O)n(C)c1=O,.,0.7,.,.,.,.,.,.,.
Clc1ccc2nc(CSc3nc4ccccc4o3)cn2c1,-0.8,56.7*,-3.8,-1.0,6.7,-19.0,72.8*,68.6*,60.4*
CC[C@@H]1C=C(C)C[C@H](C)C[C@H](OC)[C@H]2O[C@@](O)(C(=O)C(=O)N3CCCC[C@H]3C(=O)O[C@H](/C(C)=C/[C@@H]3CC[C@@H](O)[C@H](OC)C3)[C@H](C)[C@@H](O)CC1=O)[C@H](C)C[C@@H]2OC,.,.,.,.,1.7,.,.,.,.
COc1cccc2cc(-c3ccccc3)c(=O)oc12,8.8,53.8*,-13.9,2.8,-8.1,1.7,71.8*,57.6*,50.0*
Cc1cccc(CNC(=O)c2cc(S(=O)(=O)N3CCOCC3)cn2C)c1,7.4,1.7,2.3,-1.5,12.1,14.3,.,.,.
O=C(NCCCN1CCOCC1)c1c(O)c2ccccc2[nH]c1=O,-4.4,41.3,-11.6,23.1,5.1,-0.3,.,.,.
C(=C\c1nc2ccccc2[nH]1)/c1ccccc1,-5.9,61.2*,-12.3,-3.5,-6.4,-7.7,83.8*,59.5*,57.2*
CCN1/C(=C/C=C/c2oc3ccc(-c4ccccc4)cc3[n+]2CC)Oc2ccc(-c3ccccc3)cc21,4.9,66.7*,-451.1,-8.3,51.2*,19.8,67.7*,22.4,43.2
Cn1c(CNC(=O)CCNC(=O)c2ccccc2)cc(=O)n(C)c1=O,6.0,2.5,0.2,-8.3,9.9,10.5,.,.,.
COc1cccc(CN(C)C(=O)CSc2nc3ccccc3[nH]2)c1OC,1.0,4.7,-2.6,-1.0,10.2,1.6,.,.,.
Cc1ccc(-n2c(=O)c3sccc3n(CC(=O)NCc3ccco3)c2=O)cc1,-6.8,1.5,-5.4,2.6,22.3,-7.3,.,.,.
O=C(C1CCCN1C(=O)c1cccs1)N1CCN(S(=O)(=O)c2ccc(F)cc2)CC1 (configuration not stated),.,11.0,-3.0,.,.,-0.2,.,.,.
CC(C)(C)c1ccc(C(=O)N/N=C/c2cccc(Cl)c2)cc1,4.3,54.2*,2.0,21.1,27.1,11.2,70.7*,54.5*,40.8
O=c1cnn(-c2ccccc2)c(-c2ccccc2)c1,3.5,56.1*,-3.8,17.9,1.6,-4.0,78.6*,58.5*,56.1*
CCN(CC)c1ccc(NC(=O)COc2ccc(C)cc2)cc1,-2.6,50.0,-10.0,17.0,18.0,12.2,41.7,47.4,40.2
O=c1c2c([nH]c3ccccc13)CCCC2,-3.4,19.6,-3.3,1.8,0.7,2.7,.,.,.
CCC(C)NC(=O)Cn1c(=O)n(-c2ccccc2)c(=O)c2ccc(C(=O)NCc3ccco3)cc21 (configuration not stated),8.0,7.6,5.5,.,6.2,20.4,.,.,.
COc1ccccc1-c1sc2cc3c(cc2c1-c1ccc(OCCN2CCCCC2)cc1)OCO3,.,64.1*,0.6,.,.,.,48.6*,46.5,43.0
O=C(CSc1nnc2c(n1)[nH]c1ccc(F)cc12)NCc1ccc(F)cc1,11.7,15.0,5.9,6.2,-0.6,-1.1,.,.,.
SMILES,EBNA-1 inhibitor,NALP3 yeast inh,dFosB act,PolyA inh,NALP1 inh,ZTA counter,NALP3 yeast conf,Casp1 ASC ctr,NALP3 yeast rt
O=C(NNC(=S)Nc1ccc(Br)cc1)c1cccnc1,8.7,52.6*,-4.1,11.3,0.5,1.8,50.4*,.,.
CN=c1oc2ccc(Cl)cc2cc1C(N)=O,4.0,51.5*,-3.8,-7.4,9.1,-9.2,46.0,17.2,15.8
Cc1csc(=O)n1CC(=O)OC(C)C(=O)Nc1cccc(Cl)c1 (configuration not stated),-4.8,0.2,-4.0,-1.3,.,-0.1,.,.,.
C[C@@]12CCC3[C@@](CCC4[C@@]3(C)CCC[C@@]4(C)C(=O)NCc3ccccc3)(CC1=O)C2 (some centres not stated),.,52.2*,-4.7,.,.,1.6,53.8*,47.5,45.0
Cc1cc(C)c(NC(=O)CNC(=O)c2ccccc2OCc2c(C)noc2C)c(C)c1,3.3,-7.4,-6.3,-18.6,.,-9.1,.,.,.
C/C(=N\NC(=S)NCc1ccccc1)c1ccc2ccccc2c1OC(F)F,6.8,56.1*,0.6,-36.4,-4.7,3.4,15.8,.,.
O=C(Nc1ccccn1)Nc1ccccc1Cl,6.8,66.4*,-0.6,-4.1,19.0,3.3,72.3*,61.0*,44.0
c1ccc2c(c1)CCN(c1nc3cc4c(cc3s1)OCO4)C2,-11.2,55.8*,-8.0,1.7,15.1,-1.5,51.6*,41.5,40.0
O=C(C=Cc1cccs1)c1ccccc1,.,.,-6.7,.,.,.,.,.,.
COc1ccc(C)cc1NC(=O)C1CCN(S(=O)(=O)c2ccc3c(c2)C(C)(C)C(=O)N3C)CC1,-4.8,79.5*,-1.9,9.0,-2.7,2.1,47.4,15.3,16.6
C=CCOC(=O)C1=C(C)NC(=S)C(C#N)(CC=C)C1c1ccccc1Cl (configuration not stated),0.7,10.2,.,-6.4,8.5,-11.3,.,.,.
Cc1c(C=O)c2ccccn2c1C(=O)c1ccc(F)cc1,-7.1,59.3*,-4.3,1.7,8.4,7.5,71.8*,60.0*,54.2*
CCN(CC)CCCN(C(=O)c1ccco1)c1nc(-c2ccc(Cl)cc2)cs1,-11.0,51.1*,-9.9,-2.4,22.0,12.8,54.3*,46.5,38.0
CCN(CC(=O)Nc1cc(Cl)cc(Cl)c1)CC(=O)NC1CCS(=O)(=O)C1 (configuration not stated),.,17.5,-3.4,.,.,.,.,.,.
OCC1OC(c2ccccc2)OC2COC(c3ccccc3)OC12 (configuration not stated),.,.,-2.4,.,.,.,.,.,.
CC(Sc1nc(C(F)(F)F)nc2ccccc12)C(=O)NC1CCCC1 (configuration not stated),.,52.2*,-12.0,.,.,.,36.2,.,.
